Source: PubChem BioAssay
The list is not random: actives were taken first. Their share in the collection is about 19%.
IL-1B inflam inh = inflammasome signaling inhibition, IL-1 beta readout | 4.7% of 360,000 active | activity change, % at 57.5 µM | THP-1 LPS/ATP IL-1B secretion, AlphaLISA, 16 h; active compounds read low | AID 743279; in the data active = activity change below about -50%; inconclusive = mostly about -30% to -49%
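Secreted IL-1B measured by AlphaLISA bead assay after 16 h compound exposure of THP-1 cells; compounds (final up to 57.5 uM) added 1 h before LPS (250 ng/mL) and ATP (1.25 mM) stimulation; lower signal means less secretion.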
HepG2 tox = kills HepG2 cells in TGF-b inhibitor counter-screen; HepG2 CAGA-GFP viability, ATP luminescence, 18 h; Potency, µM (doses to about 46.1 µM), most hits filed as cytotoxic; 0.76% of 410,000 active
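HepG2 CAGA-GFP cells (1000/well, DMEM with 1% FBS) received compound, then TGF-beta at 500 pg/mL final, and were incubated 18 hours at 37 degrees C. Viability was read by CellTiter-Glo luminescence. Media-only wells were set as complete cell-killing and DMSO as no toxicity.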
TDP1 cell CPT = DT40-hTDP1 cell growth loss with CPT; chicken DT40 Tdp1-/-;hTDP1 cells + 20 nM CPT, ATP luminescence, 48 h; Potency, µM (top dose mostly 46.2 µM), actives largely listed as inhibitors; 12% of 420,000 active; AID 686979; also: nearly all actives have a fitted effect of over 55% in size
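Chicken DT40 Tdp1-/- cells stably complemented with human TDP1 were seeded at 400 cells/well in medium containing 20 nM camptothecin, exposed to pin-transferred compounds, and grown at 37 °C for at least 48 hr. Viability was read as ATP luminescence.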
TDP1 cell noCPT = qHTS for Inhibitors of human tyrosyl-DNA phosphodiesterase 1 (TDP1): qHTS in cells in absence of CPT. AID 686978, 2013. 15% of 420,000 active. DT40 Tdp1-/- hTDP1 cells, no CPT, ATP luminescence, 48 h. Potency, µM (highest dose often 46.2 µM), actives largely listed as inhibitors; also: nearly all actives have a fitted effect of over 55% in size
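Chicken DT40 Tdp1-/- cells complemented with human TDP1, screened without camptothecin (DMSO vehicle only), 400 cells/well. Compounds pin-transferred, cells incubated at 37 °C for at least 48 hr. Growth read as ATP-dependent luminescence (CellTiter-Glo, 30 min at RT).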
TDP1 inh = blocks human tyrosyl-DNA phosphodiesterase 1 | Q9NUW8 | recombinant TDP1, AlphaScreen DNA substrate cleavage | Potency, µM (titrated, usually from 130 µM), hits mostly inhibitors | 0.28% of 350,000 active | AID 485290; also: nearly all actives have a fitted effect of over 40% in size
Target sequence (Q9NUW8 whole entry, looked up): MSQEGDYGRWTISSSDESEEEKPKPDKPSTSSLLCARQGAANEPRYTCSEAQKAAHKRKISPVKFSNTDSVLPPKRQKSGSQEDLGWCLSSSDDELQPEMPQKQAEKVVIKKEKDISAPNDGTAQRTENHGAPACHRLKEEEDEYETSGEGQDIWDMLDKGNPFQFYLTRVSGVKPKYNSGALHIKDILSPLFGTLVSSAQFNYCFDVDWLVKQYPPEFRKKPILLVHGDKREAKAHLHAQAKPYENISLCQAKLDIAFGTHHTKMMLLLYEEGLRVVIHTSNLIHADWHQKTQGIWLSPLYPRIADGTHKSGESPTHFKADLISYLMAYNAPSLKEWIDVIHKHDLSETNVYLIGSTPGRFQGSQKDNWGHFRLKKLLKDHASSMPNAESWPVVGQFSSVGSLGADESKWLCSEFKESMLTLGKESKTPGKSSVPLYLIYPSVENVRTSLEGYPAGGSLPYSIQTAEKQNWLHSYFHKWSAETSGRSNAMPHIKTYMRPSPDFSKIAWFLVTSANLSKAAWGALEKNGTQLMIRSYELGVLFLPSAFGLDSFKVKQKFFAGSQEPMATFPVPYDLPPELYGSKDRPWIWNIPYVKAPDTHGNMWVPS
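Steps: enzyme plus compound, 15 min RT; add biotin/phosphotyrosine-FITC oligonucleotide (15 nM final), react 5 min; add donor/acceptor beads (10 ug/ml final), 10 min; read AlphaScreen. Tdp1 at 1 nM final.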
TGFb inhibitor = TGF-b pathway inhibition; HepG2 CAGA-GFP TGF-b/SMAD3 reporter, GFP fluorescence, 18 h; TGF-beta stimulated, 500 pg/mL final; Potency, µM (highest dose often 46.1 µM), hits mostly inhibitors; 1.2% of 410,000 active; also: nearly all actives have a fitted effect of over 65% in size
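First, reporter cells (HEPG2 CAGA-GFP) rested 2 h at 37 degrees C. Next, compounds were pinned in and TGF-beta added to 500 pg/mL final. After 18 h, GFP was imaged per cell and summed per well.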
Numbers stand for hits; i = inactive; ? = inconclusive; nt = no result given; ! = a repeat was not active; [ ] = remark or other dose. Unless noted, calls follow the shape of the dose curve; as a rule, active = well fitted curve in the direction sought with a large enough effect; inconclusive = small, poorly fitted or top-dose-only effect, or another doubt; inactive = no such curve, though single readings can be large; an effect the other way counts as inactive or inconclusive.

SMILES | IL-1B inflam inh | HepG2 tox | TDP1 cell CPT | TDP1 cell noCPT | TDP1 inh | TGFb inhibitor
CC(C)COc1cccc(-c2cc(C(=O)N/N=C/c3ccncc3)c3ccccc3n2)c1 | i | i | 9.2µM | ? | i | i
Cc1ccc(NC(=O)c2cc(NC(=O)c3ccco3)ccc2N2CCOCC2)cc1 | i | i | ? | 16µM | i | i
Cc1cccc(CCNC(=O)c2cc(S(=O)(=O)N3CCCCC3)c[nH]2)c1 | i | i | 18µM | ? | i | i
Cc1cccc(NC(=O)CCN2CCN(C/C=C/c3ccccc3)CC2)c1 | -76.6 | i | ? | 20.6µM | i | i
COc1ccccc1C1=Nn2c(nnc2-c2ccccc2C)SC1 | nt | nt | nt | nt | i | nt
Cn1nc(C(F)(F)F)c(C#N)c1N1CCN(c2ccccc2)CC1 | i | i | ? | 15µM | i | i
O=C(Nc1cccc(NC(=O)c2cncc(Br)c2)c1)c1cncc(Br)c1 | i | i | 12µM | 4.6µM | nt | ?
COc1ccc(C(=O)c2ccc([N+](=O)[O-])cc2)c(OC)c1OC | i | i | i | i | nt | i
CCN1CCCc2cc(CN(CCN3CCOCC3)C(=S)Nc3ccc(OC)cc3)ccc21 | i | i | i | i | i | i
Cc1ccc(Cl)cc1N(CC(=O)NC1CCCC1)C(=O)c1csnn1 | i | i | i | i | i | i
Cc1[nH]c(=S)c(C#N)c(C)c1CC(=O)c1ccc(Br)cc1 | i | i | i | i | i | i
CCOc1ccc2[nH]c3c(NCCO)ncnc3c2c1 | i | i | i | i | nt | i
COc1ccc(-c2nnc(N3CCOCC3)c3ccccc23)cc1 | nt | i | i | i | i | i
CCOc1ccc(-c2c(C)nn3c(C)c(C(=O)Nc4cccc(Cl)c4C)cnc23)cc1OCC | nt | i | ? | ? | i | i
CC(OC(=O)C1CCN(S(=O)(=O)c2ccc3c(c2)OCCO3)CC1)C(=O)NC1(C#N)CCCCC1 (stereo not drawn) | i | i | i | i | nt | i
N#C/C(=C\C1=C(N2CCOCC2)C(=C/c2cccc([N+](=O)[O-])c2)/CC1)C(=O)Nc1ccccc1F | i | i | 9.2µM | 10µM | i | i
O=C(NCc1cccc(F)c1)C1CCCN(C(=O)N2CCOc3ccccc32)C1 (stereo not drawn) | nt | i | i | i | i | i
CN(C)CCCN(C(=O)c1ccc(S(=O)(=O)N2CCc3ccccc32)cc1)c1nc2c(Cl)cccc2s1 | -83 | i | ? | ? | i | ?
CC1(C)CC(=O)C=C(c2ccc(COC(=O)/C=C/c3ccccc3)cc2)C1=O | i | i | ? | 21µM | nt | i
CSc1ccc(-c2nc3ccc(C)cn3c2Nc2ccccc2C)cc1 | nt | i | i | i | i | i
Cc1ccc(C(C(=O)NC2CCCC2)N(Cc2ccc3c(c2)OCO3)C(=O)Cc2cccs2)cc1 (stereo not drawn) | i | i | ? | ? | i | ?
CCCCOC(=O)c1ccc(NC(=O)/C(C#N)=C/c2ccc(C)o2)cc1 | nt | i | i | i | i[12.3 µM] | i
Cc1cccc(C(=O)N[C@H](C(=O)Nc2nccs2)C(C)C)c1 | i | i | i | i | i | i
CC(C)CCn1nnc2sc(-c3ccccc3)cc2c1=O | nt | i | i | i | i | i
CCN1CCN(S(=O)(=O)c2ccc(Cl)c(C(=O)N(C)Cc3cccc(Cl)c3Cl)c2)CC1 | -69.0 | i | 16.4µM | 20.6µM | i | ?
SMILES | IL-1B inflam inh | HepG2 tox | TDP1 cell CPT | TDP1 cell noCPT | TDP1 inh | TGFb inhibitor
O=C(COC(=O)c1cc([N+](=O)[O-])ccc1NCCO)Nc1ccc2c(c1)OCO2 | i | i | i | i | i | i
O=C(Nc1ccc2oc(-c3cccnc3)nc2c1)c1cc2ccccc2o1 | i | i | ? | i | i | i
CC(C)Cn1c(SCC(=O)NCc2ccc(Cl)cc2)nnc1-c1cccc(S(=O)(=O)N2CCOCC2)c1 | i | i | ? | 21µM | i | ?
C=CCn1c(C)c(/C=C/c2cc[n+](C)cc2)c2ccccc21 | -90 | i | 3.7µM | 1.5µM | nt | i
O=S(=O)(c1ccccc1)N1CCC2(CCCN(c3ncccn3)C2)CC1 | nt | nt | i | ? | nt | nt
COc1cc(OC)nc(C(NC(=O)C2CCN(Cc3ccc(Oc4ccccc4)cc3)CC2)c2ccccc2C)n1 (stereo not drawn) | -58 | i | ? | ? | nt | i
C/C(CCc1oc2c(Br)cc(Br)cc2c1-c1ccc(C)o1)=N\O | i | i | 16µM | 18µM | i | i
CCc1nn2c(=O)cc(COC(=O)C3CCCCC3)nc2s1 | nt | i | i | i | i | i
O=C(Cc1ccc(OCc2ccccc2)cc1)NCc1ccc2c(c1)OCO2 | i | i | ? | 7.3µM | nt | i
Cc1cc(C(=O)Nn2c(C)nc3ccccc3c2=O)ccc1[N+](=O)[O-] | i | i | i | i | i | i
O=C(CC1SC(N2CCCC2)=NC1=O)Nc1ccc(C(=O)N2CCN(c3cccc(Cl)c3)CC2)cc1 (stereo not drawn) | -50.4 | i | 14.6µM | ? | i | i
Nc1cc(C(=O)O)c(N)c2c1C(=O)c1ccccc1C2=O | i | i | 16.4µM | ? | i | ?
Cc1nc(C)c(CC(=O)N2CCOc3ccc(CN4CCOCC4)cc3C2)s1 | nt | nt | i[9.04 µM] | ? | nt | nt
O=C(O)c1cc(O)c2c(c1)C(=O)c1cc(O)cc(O)c1C2=O | i | i | 13µM! | 14.6µM! | nt | i
